The record followed here is article PMC12529666, “Dysregulation of AGO2-miRNA dynamics underlies the AGO2-associated Lessel–Kreienkamp syndrome”.

B1: GTATTTCA (ssRNA)
RNA 1: GAGUUCUACAGUCCGACGAUCCCAACGUAUUUCACACCUGGAAUUCUCGGGUGCCAA
RNA 2: UGGAGUGUGACAAUGGUGUUUG
DNA 1: GATCGTCGGACTGTAGAACTC
DNA 2: TTGGCACCCGAGAATTCCA
modifications: constant regions annealed to DNA blockers; guide miR-122 5' phosphate
B2: ATATTTTA (ssRNA)
RNA 1: GAGUUCUACAGUCCGACGAUCCCAACAUAUUUUACACCUGGAAUUCUCGGGUGCCAA
RNA 2: UGGAGUGUGACAAUGGUGUUUG
DNA 1: GATCGTCGGACTGTAGAACTC
DNA 2: TTGGCACCCGAGAATTCCA
modifications: constant regions annealed to DNA blockers; guide miR-122 5' phosphate
B3: ATGTTTCA (ssRNA)
RNA 1: GAGUUCUACAGUCCGACGAUCCCAACAUGUUUCACACCUGGAAUUCUCGGGUGCCAA
RNA 2: UGGAGUGUGACAAUGGUGUUUG
DNA 1: GATCGTCGGACTGTAGAACTC
DNA 2: TTGGCACCCGAGAATTCCA
modifications: constant regions annealed to DNA blockers; guide miR-122 5' phosphate
B4: ATGCCTCA (ssRNA)
RNA 1: GAGUUCUACAGUCCGACGAUCCCAACAUGCCUCACACCUGGAAUUCUCGGGUGCCAA
RNA 2: UGGAGUGUGACAAUGGUGUUUG
DNA 1: GATCGTCGGACTGTAGAACTC
DNA 2: TTGGCACCCGAGAATTCCA
modifications: constant regions annealed to DNA blockers; guide miR-122 5' phosphate
B5: ACGCTCCG (ssRNA)
RNA 1: GAGUUCUACAGUCCGACGAUCCCAACACGCUCCGCACCUGGAAUUCUCGGGUGCCAA
RNA 2: UGGAGUGUGACAAUGGUGUUUG
DNA 1: GATCGTCGGACTGTAGAACTC
DNA 2: TTGGCACCCGAGAATTCCA
modifications: constant regions annealed to DNA blockers; guide miR-122 5' phosphate
B6: ACATCCTG (ssRNA)
RNA 1: GAGUUCUACAGUCCGACGAUCCCAACACAUCCUGCACCUGGAAUUCUCGGGUGCCAA
RNA 2: UGGAGUGUGACAAUGGUGUUUG
DNA 1: GATCGTCGGACTGTAGAACTC
DNA 2: TTGGCACCCGAGAATTCCA
modifications: constant regions annealed to DNA blockers; guide miR-122 5' phosphate
B7: GTATCTCA (ssRNA)
RNA 1: GAGUUCUACAGUCCGACGAUCCCAACGUAUCUCACACCUGGAAUUCUCGGGUGCCAA
RNA 2: UGGAGUGUGACAAUGGUGUUUG
DNA 1: GATCGTCGGACTGTAGAACTC
DNA 2: TTGGCACCCGAGAATTCCA
modifications: constant regions annealed to DNA blockers; guide miR-122 5' phosphate
B8: ACATCCCG (ssRNA)
RNA 1: GAGUUCUACAGUCCGACGAUCCCAACACAUCCCGCACCUGGAAUUCUCGGGUGCCAA
RNA 2: UGGAGUGUGACAAUGGUGUUUG
DNA 1: GATCGTCGGACTGTAGAACTC
DNA 2: TTGGCACCCGAGAATTCCA
modifications: constant regions annealed to DNA blockers; guide miR-122 5' phosphate
B9: ACGCCCCA (ssRNA)
RNA 1: GAGUUCUACAGUCCGACGAUCCCAACACGCCCCACACCUGGAAUUCUCGGGUGCCAA
RNA 2: UGGAGUGUGACAAUGGUGUUUG
DNA 1: GATCGTCGGACTGTAGAACTC
DNA 2: TTGGCACCCGAGAATTCCA
modifications: constant regions annealed to DNA blockers; guide miR-122 5' phosphate
B10: ACGTTTCA (ssRNA)
RNA 1: GAGUUCUACAGUCCGACGAUCCCAACACGUUUCACACCUGGAAUUCUCGGGUGCCAA
RNA 2: UGGAGUGUGACAAUGGUGUUUG
DNA 1: GATCGTCGGACTGTAGAACTC
DNA 2: TTGGCACCCGAGAATTCCA
modifications: constant regions annealed to DNA blockers; guide miR-122 5' phosphate

Sequence of AGO2 F182del (Q9UKV8 other isoform, or with tags, fused parts or gaps S387D;S824A;S828D;S831D;S834A;del182-182): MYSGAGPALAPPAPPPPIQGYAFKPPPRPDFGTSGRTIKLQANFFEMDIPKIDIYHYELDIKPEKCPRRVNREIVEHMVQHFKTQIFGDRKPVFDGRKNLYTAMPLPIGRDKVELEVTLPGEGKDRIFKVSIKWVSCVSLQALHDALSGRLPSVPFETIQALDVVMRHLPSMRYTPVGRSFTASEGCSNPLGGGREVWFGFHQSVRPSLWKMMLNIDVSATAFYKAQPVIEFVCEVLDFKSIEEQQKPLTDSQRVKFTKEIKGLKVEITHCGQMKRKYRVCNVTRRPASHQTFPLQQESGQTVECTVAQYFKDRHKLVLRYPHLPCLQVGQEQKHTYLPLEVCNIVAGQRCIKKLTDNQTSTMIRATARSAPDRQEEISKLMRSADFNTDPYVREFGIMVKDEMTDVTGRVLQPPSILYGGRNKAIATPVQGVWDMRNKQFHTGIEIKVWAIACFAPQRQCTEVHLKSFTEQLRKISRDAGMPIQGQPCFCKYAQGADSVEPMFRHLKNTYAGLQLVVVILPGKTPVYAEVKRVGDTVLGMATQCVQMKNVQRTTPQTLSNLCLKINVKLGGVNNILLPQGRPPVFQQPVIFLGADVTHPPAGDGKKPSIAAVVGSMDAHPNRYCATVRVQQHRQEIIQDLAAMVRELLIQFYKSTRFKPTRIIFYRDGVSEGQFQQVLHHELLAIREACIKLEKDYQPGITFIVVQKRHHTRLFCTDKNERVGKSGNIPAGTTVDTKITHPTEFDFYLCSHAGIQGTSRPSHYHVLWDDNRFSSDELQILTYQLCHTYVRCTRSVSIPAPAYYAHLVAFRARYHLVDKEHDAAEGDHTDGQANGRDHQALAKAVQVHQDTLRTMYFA
Sequence of AGO2 A367P (Q9UKV8 whole entry A367P/S387D/S824A/S828D/S831D/S834A): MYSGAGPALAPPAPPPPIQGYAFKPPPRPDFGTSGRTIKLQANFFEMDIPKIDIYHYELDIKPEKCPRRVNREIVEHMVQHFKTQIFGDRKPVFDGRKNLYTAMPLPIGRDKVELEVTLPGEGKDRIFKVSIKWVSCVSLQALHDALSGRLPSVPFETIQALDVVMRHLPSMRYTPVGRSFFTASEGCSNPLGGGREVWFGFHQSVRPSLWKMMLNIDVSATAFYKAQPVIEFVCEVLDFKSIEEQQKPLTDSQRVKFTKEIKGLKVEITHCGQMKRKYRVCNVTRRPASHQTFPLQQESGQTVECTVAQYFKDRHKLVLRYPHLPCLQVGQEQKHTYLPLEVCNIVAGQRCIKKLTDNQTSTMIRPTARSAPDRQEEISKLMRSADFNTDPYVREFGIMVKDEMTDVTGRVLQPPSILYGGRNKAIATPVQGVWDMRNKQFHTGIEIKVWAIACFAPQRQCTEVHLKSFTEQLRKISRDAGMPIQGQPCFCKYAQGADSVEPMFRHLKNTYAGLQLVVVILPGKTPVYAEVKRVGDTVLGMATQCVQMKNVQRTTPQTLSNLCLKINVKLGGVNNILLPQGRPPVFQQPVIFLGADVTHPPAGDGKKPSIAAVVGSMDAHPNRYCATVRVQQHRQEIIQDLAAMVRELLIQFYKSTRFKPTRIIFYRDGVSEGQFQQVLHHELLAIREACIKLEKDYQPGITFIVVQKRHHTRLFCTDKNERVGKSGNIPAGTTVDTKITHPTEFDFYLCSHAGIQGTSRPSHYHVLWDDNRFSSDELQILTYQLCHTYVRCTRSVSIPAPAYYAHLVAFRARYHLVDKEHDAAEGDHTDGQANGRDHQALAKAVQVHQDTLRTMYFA
Sequence of AGO2 T357M (Q9UKV8 whole entry T357M/S387D/S824A/S828D/S831D/S834A): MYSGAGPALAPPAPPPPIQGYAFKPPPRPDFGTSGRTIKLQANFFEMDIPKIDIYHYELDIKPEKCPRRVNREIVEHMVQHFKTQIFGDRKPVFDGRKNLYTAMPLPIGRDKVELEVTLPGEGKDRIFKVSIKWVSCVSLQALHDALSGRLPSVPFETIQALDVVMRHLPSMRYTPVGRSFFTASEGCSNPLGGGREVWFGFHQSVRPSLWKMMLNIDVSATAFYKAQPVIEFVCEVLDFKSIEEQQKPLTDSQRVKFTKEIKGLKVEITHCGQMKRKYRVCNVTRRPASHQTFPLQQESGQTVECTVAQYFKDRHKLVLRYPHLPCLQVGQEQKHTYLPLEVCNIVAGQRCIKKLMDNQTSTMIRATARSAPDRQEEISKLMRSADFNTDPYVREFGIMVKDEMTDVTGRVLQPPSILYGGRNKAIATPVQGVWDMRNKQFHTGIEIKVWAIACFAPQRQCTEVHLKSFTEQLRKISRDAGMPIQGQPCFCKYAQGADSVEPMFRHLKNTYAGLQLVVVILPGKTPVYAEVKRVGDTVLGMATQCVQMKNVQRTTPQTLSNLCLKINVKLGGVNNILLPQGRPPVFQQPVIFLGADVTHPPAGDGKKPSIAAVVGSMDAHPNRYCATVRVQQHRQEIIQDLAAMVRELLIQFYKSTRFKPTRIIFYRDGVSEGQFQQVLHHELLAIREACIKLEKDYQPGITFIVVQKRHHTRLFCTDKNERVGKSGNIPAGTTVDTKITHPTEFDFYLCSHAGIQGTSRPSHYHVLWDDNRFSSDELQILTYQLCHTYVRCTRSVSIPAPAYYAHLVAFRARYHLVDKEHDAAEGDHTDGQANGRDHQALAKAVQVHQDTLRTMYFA
Sequence of AGO2 L192P (Q9UKV8 whole entry L192P/S387D/S824A/S828D/S831D/S834A): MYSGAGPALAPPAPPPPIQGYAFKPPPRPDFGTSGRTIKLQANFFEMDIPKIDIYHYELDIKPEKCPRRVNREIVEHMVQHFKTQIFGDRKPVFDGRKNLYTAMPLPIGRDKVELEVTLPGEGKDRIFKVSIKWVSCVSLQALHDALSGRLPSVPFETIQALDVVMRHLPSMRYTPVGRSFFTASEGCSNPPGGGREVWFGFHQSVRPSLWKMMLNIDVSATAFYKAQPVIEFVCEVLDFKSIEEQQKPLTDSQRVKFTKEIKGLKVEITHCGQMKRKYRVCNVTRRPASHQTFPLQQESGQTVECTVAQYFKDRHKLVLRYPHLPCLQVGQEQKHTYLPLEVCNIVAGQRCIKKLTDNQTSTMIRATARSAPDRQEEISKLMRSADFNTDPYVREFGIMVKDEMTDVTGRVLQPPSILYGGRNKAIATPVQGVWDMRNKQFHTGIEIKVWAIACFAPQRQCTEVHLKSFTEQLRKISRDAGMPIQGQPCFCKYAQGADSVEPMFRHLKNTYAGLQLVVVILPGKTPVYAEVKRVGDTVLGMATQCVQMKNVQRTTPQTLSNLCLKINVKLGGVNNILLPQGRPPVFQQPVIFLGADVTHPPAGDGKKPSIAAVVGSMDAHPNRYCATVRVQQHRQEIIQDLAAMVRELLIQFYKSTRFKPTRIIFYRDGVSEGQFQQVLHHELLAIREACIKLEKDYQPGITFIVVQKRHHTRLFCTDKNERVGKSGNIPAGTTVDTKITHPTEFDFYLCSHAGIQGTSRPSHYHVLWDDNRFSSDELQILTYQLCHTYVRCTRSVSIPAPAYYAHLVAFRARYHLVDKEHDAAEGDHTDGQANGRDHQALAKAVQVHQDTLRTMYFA
Sequence of AGO2 WT (phosphosite mutant background) (Q9UKV8 whole entry S387D/S824A/S828D/S831D/S834A): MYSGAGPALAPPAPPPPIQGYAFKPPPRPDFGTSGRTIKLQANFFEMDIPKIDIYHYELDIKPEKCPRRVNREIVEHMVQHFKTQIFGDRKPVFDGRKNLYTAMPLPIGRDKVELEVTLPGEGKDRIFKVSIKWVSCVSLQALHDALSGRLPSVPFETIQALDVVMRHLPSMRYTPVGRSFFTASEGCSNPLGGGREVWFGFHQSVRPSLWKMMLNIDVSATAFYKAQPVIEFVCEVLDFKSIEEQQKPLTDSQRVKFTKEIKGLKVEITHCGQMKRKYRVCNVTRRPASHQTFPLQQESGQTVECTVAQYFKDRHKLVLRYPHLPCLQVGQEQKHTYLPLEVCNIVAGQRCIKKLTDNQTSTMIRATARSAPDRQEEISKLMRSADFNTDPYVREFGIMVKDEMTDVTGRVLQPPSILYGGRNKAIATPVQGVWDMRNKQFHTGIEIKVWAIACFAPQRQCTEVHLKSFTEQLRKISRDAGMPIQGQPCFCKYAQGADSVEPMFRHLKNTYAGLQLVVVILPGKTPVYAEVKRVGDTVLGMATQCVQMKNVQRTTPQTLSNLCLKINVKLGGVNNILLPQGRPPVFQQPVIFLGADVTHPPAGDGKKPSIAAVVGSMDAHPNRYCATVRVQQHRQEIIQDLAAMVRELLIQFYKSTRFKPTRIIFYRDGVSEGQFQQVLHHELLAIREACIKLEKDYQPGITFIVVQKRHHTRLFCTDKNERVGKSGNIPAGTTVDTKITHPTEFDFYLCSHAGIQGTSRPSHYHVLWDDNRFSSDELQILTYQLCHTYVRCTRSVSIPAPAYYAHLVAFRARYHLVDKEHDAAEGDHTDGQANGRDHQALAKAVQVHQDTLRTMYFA

In one assay the target is AGO2 WT (phosphosite mutant background) (Homo sapiens, UniProt Q9UKV8 1-859, S387D;S824A;S828D;S831D;S834A). The assay can be described thus: RNA Bind-n-Seq (nitrocellulose filter binding and sequencing); miR-122 guide loaded in AGO2; 60 min incubation; 30 mM Tris pH 8.0, 100 mM potassium acetate, 2 mM magnesium acetate, 0.5 mM TCEP, 0.005% NP-40, 0.01 mg/ml yeast tRNA; 3 nM AGO2-miR-122, 100 nM RNA library; 60; high values mean tight binding. The settings on record: protein: recombinant; tags: His6 (N-terminal, pFastBac HTA). The procedure, abridged:
(§1)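 His-tagged AGO2 was expressed in Sf9 insect cells by baculovirus, loaded with a synthetic guide RNA, and purified by Ni-NTA and a biotinylated capture oligo. Bound RNA was extracted, reverse-transcribed, barcode-amplified and Illumina-sequenced. Fold enrichment is each sequence's read fraction divided by its input-library read fraction.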
Regarding B1, the binding signal was 0.136 fold enrichment over input.
The same measure, in the same setting: for B2 the value was 0.127 fold enrichment over input; for B3, 0.125 fold enrichment over input.
Regarding B4, the binding signal was 0.127 fold enrichment over input.
On to B5, for which the binding signal is 3.15 fold enrichment over input.
In the case of B6, the binding signal was 0.144 fold enrichment over input.
On to B7, for which the binding signal is 0.141 fold enrichment over input.
Turning to B8, the binding signal was 0.128 fold enrichment over input.
Regarding B9, the binding signal was 0.123 fold enrichment over input.
For B10, the binding signal was 0.146 fold enrichment over input.

The next assay has as its target AGO2 L192P (Homo sapiens, UniProt Q9UKV8 1-859, L192P;S387D;S824A;S828D;S831D;S834A). The assay is described as above. Particulars: protein: recombinant; tags: His6 (N-terminal, pFastBac HTA). Summed up: as §1
With B1, the binding signal was 0.545 fold enrichment over input.
On to B2, for which the binding signal is 0.509 fold enrichment over input.
With B3, the binding signal was 0.54 fold enrichment over input.
As to B4, the binding signal is 0.547 fold enrichment over input.
Turning to B5, the binding signal was 10.8 fold enrichment over input.
For B6, the binding signal is 0.376 fold enrichment over input.
For B7, the binding signal is 0.597 fold enrichment over input.
Regarding B8, the binding signal is 0.38 fold enrichment over input.
For B9, the binding signal was 0.538 fold enrichment over input.
Consider B10, for which the binding signal was 0.656 fold enrichment over input.

Another assay concerns the target AGO2 A367P (Homo sapiens, UniProt Q9UKV8 1-859, A367P;S387D;S824A;S828D;S831D;S834A). The description is as above. The settings on record: protein: recombinant; tags: His6 (N-terminal, pFastBac HTA). Summed up:
as §1
Consider B1, for which the binding signal was 0.337 fold enrichment over input.
As to B2, the binding signal was 0.189 fold enrichment over input.
For the molecule B3, the binding signal is 0.311 fold enrichment over input.
As to B4, the binding signal was 0.307 fold enrichment over input.
As to B5, the binding signal was 14 fold enrichment over input.
Regarding B6, the binding signal was 0.171 fold enrichment over input.
Consider B7, for which the binding signal was 0.455 fold enrichment over input.
For the molecule B8, the binding signal is 0.158 fold enrichment over input.
On to B9, for which the binding signal was 0.215 fold enrichment over input.
As for B10, the binding signal is 0.363 fold enrichment over input.

Another assay has as its target AGO2 T357M (Homo sapiens, UniProt Q9UKV8 1-859, T357M;S387D;S824A;S828D;S831D;S834A). The assay is described as above. Particulars: protein: recombinant; tags: His6 (N-terminal, pFastBac HTA). Summed up: as §1
As to B1, the binding signal was 0.647 fold enrichment over input.
Take B2: the binding signal was 0.697 fold enrichment over input.
Same read-out and setting: for B3 the value was 0.58 fold enrichment over input.
Still for that read-out and setting: for B4 the value was 0.637 fold enrichment over input; for B5, 1.98 fold enrichment over input.
For the molecule B6, the binding signal is 0.475 fold enrichment over input.
Regarding B7, the binding signal is 0.579 fold enrichment over input.
The same measure, in the same setting: as for B8, the figure is 0.471 fold enrichment over input.
Consider B9, for which the binding signal is 0.719 fold enrichment over input.
In the case of B10, the binding signal was 0.572 fold enrichment over input.

The next assay addresses AGO2 F182del (Homo sapiens, UniProt Q9UKV8 1-859, S387D;S824A;S828D;S831D;S834A;del182-182). Described as above. The settings on record: protein: recombinant; tags: His6 (N-terminal, pFastBac HTA). Summed up:
as §1
For B1, the binding signal is 0.805 fold enrichment over input.
B3: the binding signal is 0.814 fold enrichment over input.
Same read-out and setting: as for B4, the figure is 0.9 fold enrichment over input; as for B5, 15.2 fold enrichment over input; as for B6, 0.153 fold enrichment over input.
Consider B7, for which the binding signal was 1.35 fold enrichment over input.
Regarding B8, the binding signal is 0.144 fold enrichment over input.
As for B9, the binding signal was 0.236 fold enrichment over input.
Regarding B10, the binding signal was 1.44 fold enrichment over input.
